Source: PubChem BioAssay (NCATS)
Results filed as inconclusive are left out. The source made the active and inactive calls. Calls follow the shape of the dose curve; as a rule, active = well fitted curve in the direction sought with a large enough effect; inconclusive = small, poorly fitted or top-dose-only effect, or another doubt; inactive = no such curve, though single readings can be large; an effect the other way counts as inactive or inconclusive.

Legend:
[1] = molecular target: Rap guanine nucleotide exchange factor 3 (Homo sapiens) (UniProt O95398); test: Confirmatory qHTS for antagonist of cAMP-regulated guanine nucleotide exchange factor 3 (EPAC1) (AID 1645880); also: nearly all actives have a fitted effect of over 55% in size; also: potency is read from the fitted curve at half-maximal effect
Outline: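 Nucleotide exchange uses 100 nM EPAC1, 250 nM RAP1B-BODIPY-GDP and 50 uM GDP, with compounds in a concentration-titration series. After 5 min at room temperature, fluorescence (480 nm ex/540 nm em) is read every 5 min for 30 min. Data are normalized to control ATA and DMSO.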

[2] = molecular target: Rap guanine nucleotide exchange factor 3 (Homo sapiens) (UniProt O95398); test: Confirmatory qHTS for agonist of cAMP-regulated guanine nucleotide exchange factor 3 (EPAC1) (AID 1645881);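 also: EPAC1 catalysed release of BODIPY-GDP from Rap1B seen as fluorescence loss; 100% = effect of cAMP agonist control; nearly all actives have a fitted effect of over 75% in size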
[3] = molecular target: Rap guanine nucleotide exchange factor 4 (Homo sapiens) (UniProt Q8WZA2); test: Confirmatory qHTS for agonist of cAMP-regulated guanine nucleotide exchange factor 4 (EPAC2) (AID 1645884);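 also: nucleotide exchange releases bodipy-GDP from Rap1 and this lowers its fluorescence; % is scaled to controls: 0 for no effect and ±100 for the full control effect; nearly all actives have a fitted effect of over 65% in size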
[4] = molecular target: Rap guanine nucleotide exchange factor 4 (Homo sapiens) (UniProt Q8WZA2); test: Confirmatory qHTS for antagonist of cAMP-regulated guanine nucleotide exchange factor 4 (EPAC2) (AID 1645885); also: nearly all actives have a fitted effect of over 25% in size; also: potency is read from the fitted curve at half-maximal effect; as to activity change, negative = inhibition: % is scaled to controls: 0 for no effect and ±100 for the full control effect
[5] = molecular target: Rap guanine nucleotide exchange factor 3 (Homo sapiens) (UniProt O95398); test: Counterscreen qHTS for antagonist of cAMP-regulated guanine nucleotide exchange factor 3 (EPAC1) (AID 1645888);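 also: fluorescence loss as bound BODIPY-GDP is released from Rap1B; % of control where 0% means no effect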
Outline: (§1)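 Rap1B–BODIPY-GDP (250 nM) with 50 uM GDP; compounds pin-transferred to 9.74 nM–152 uM final (activator) or from 7.32 nM upwards (inhibitor). Fluorescence Ex/Em 480/540 nm read at 5 and 30 min, then after adding cAMP or buffer, at room temperature.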

[6] = molecular target: Rap guanine nucleotide exchange factor 3 (Homo sapiens) (UniProt O95398); test: Counterscreen qHTS for agonist of cAMP-regulated guanine nucleotide exchange factor 3 (EPAC1) (AID 1645889); also: nearly all actives have a fitted effect of over 40% in size; also: potency is read from the fitted curve at half-maximal effect; as to activation: % of control where 0% means no effect
Outline: as §1

Rap guanine nucleotide exchange factor 4 (Homo sapiens), sequence (Q8WZA2 whole entry, looked up): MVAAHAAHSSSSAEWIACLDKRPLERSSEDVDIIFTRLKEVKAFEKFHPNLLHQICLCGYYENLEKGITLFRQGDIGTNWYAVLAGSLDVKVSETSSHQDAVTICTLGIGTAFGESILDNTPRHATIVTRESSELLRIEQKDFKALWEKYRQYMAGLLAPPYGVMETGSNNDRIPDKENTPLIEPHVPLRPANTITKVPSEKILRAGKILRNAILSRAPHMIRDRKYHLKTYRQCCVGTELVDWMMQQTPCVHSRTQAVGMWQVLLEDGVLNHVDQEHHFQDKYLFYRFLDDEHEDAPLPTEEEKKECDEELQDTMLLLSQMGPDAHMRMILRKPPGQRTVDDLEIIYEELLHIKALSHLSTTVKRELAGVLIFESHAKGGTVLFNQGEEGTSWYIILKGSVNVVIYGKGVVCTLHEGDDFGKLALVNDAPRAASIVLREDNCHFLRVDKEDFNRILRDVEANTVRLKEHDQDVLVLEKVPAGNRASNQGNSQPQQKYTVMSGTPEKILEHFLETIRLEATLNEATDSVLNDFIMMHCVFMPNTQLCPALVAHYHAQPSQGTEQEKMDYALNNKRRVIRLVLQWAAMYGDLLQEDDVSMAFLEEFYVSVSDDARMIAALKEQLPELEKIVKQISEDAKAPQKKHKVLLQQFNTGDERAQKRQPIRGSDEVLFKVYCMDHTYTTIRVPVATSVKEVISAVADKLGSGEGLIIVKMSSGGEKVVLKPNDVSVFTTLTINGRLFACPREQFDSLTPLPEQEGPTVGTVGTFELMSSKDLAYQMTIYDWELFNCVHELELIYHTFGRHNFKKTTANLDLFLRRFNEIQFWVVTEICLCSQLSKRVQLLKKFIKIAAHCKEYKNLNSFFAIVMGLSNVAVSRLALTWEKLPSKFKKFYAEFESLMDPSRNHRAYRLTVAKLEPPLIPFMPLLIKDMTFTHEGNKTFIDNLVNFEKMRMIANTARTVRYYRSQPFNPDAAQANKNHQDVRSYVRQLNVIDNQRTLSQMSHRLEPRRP
Rap guanine nucleotide exchange factor 3 (Homo sapiens), sequence (O95398 whole entry, looked up): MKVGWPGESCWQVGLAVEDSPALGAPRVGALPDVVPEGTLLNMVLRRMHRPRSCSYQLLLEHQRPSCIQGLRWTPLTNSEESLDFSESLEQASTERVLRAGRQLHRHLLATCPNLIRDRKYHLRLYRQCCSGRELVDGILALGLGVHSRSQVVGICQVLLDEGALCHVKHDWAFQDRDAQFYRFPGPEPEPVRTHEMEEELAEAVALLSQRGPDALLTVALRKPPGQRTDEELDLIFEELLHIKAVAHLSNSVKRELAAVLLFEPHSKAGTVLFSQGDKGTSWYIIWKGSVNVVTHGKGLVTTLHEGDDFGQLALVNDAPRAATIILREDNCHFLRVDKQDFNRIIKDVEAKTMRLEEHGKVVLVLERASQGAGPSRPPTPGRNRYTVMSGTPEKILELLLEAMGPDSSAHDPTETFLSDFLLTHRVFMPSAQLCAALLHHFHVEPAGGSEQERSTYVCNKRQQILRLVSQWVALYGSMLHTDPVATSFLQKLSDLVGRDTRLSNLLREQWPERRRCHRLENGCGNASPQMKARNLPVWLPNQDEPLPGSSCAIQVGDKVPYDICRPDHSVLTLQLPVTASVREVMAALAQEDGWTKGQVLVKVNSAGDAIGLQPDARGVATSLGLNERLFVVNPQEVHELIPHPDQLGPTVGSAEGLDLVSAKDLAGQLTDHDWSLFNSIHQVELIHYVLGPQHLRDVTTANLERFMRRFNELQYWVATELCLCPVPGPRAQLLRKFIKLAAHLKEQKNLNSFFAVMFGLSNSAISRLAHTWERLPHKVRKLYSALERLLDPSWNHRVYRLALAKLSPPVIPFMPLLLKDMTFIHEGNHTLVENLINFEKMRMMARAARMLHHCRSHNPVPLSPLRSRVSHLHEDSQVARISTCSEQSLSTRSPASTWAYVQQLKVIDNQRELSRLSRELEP

c1ccc(-n2nnnc2-n2ccnc2)cc1
inactive: Potency [1] | Potency [2] | Potency [3] | Potency [4] | Potency [5] | Potency [6]

COC(=O)c1sc(-c2ccccc2)cc1NC(C)=O
inactive: Potency [1] | Potency [2] | activation [3] 3.04% [at 17.1 µM, percent relative to cAMP agonist control] | Potency [4] | activity change, negative = inhibition [5] 7.63% [at 30.8 µM] | activation [6] 9.28% [at 30.8 µM]

CC1=CC=CC2=NC(=O)CC(C)(C(=O)N(CC(=O)NC(C)C)C3CCCC3)N12 (stereo not given)
inactive: Potency [1] | Potency [2] | activation [3] 3.39% [at 17.1 µM, percent relative to cAMP agonist control] | Potency [4] | activity change, negative = inhibition [5] -13.5% [at 30.8 µM] | activation [6] 26.5% [at 30.8 µM]

CCOc1cc(/C=N/Nc2ccc(S(=O)(=O)Nc3ccccc3C(=O)O)cc2[N+](=O)[O-])cc(Cl)c1O
active: Potency [1] 33.8 µM
inactive: Potency [2] | Potency [3] | Potency [4] | Potency [5] | Potency [6]

Oc1ccc(NCc2cccs2)cc1
inactive: Potency [1] | Potency [2] | activation [3] 14.6% [at 17.1 µM, percent relative to cAMP agonist control] | Potency [4] | activity change, negative = inhibition [5] 0.945% [at 30.8 µM] | activation [6] 21.5% [at 30.8 µM]

O=C(O)CN1C(=O)/C(=C\c2ccccc2OCc2ccc(Cl)cc2Cl)SC1=S
inactive: Potency [2] | activation [3] -0.613% [at 17.1 µM, percent relative to cAMP agonist control] | Potency [4] | activity change, negative = inhibition [5] -18.8% [at 30.8 µM] | activation [6] 3.68% [at 30.8 µM]
active: Potency [1] 44.7 µM

C=CC[C@@H](CC(=O)NCCO)C(=O)N[C@@H](C)COC(=O)[C@H](CC=C)CC(=O)OC(C)(C)C
inactive: Potency [1] | Potency [2] | activation [3] -2.5% [at 17.1 µM, percent relative to cAMP agonist control] | Potency [4] | activity change, negative = inhibition [5] 2.15% [at 30.8 µM] | activation [6] -7.04% [at 30.8 µM]

Cc1cc(=O)n2c(sc3ccccc32)c1C#N
inactive: Potency [1] | Potency [2] | activation [3] -1.37% [at 17.1 µM, percent relative to cAMP agonist control] | Potency [4] | activity change, negative = inhibition [5] 11.2% [at 30.8 µM] | activation [6] 22.2% [at 30.8 µM]

CCN(CC)S(=O)(=O)c1cc(NC(=O)Cn2ncc(Cl)c(Cl)c2=O)ccc1C
inactive: Potency [2] | activation [3] -11.9% [at 17.1 µM, percent relative to cAMP agonist control] | Potency [4] | activity change, negative = inhibition [5] -2.1% [at 30.8 µM] | activation [6] 5.37% [at 30.8 µM]
active: Potency [1] 39.8 µM

CCOCCCn1c(SCC(=O)Nc2ccc(OC)cc2OC)nc2ccccc2c1=O
inactive: Potency [1] | Potency [2] | Potency [3] | outcome [4] inactive [at 12.7 µM] | Potency [5] | Potency [6]

CCC(Oc1ccccc1)C(=O)Nc1cc(Cl)ccc1-n1cncn1 (stereo not given)
active: Potency [4] 47.8 µM
inactive: Potency [1] | Potency [2] | Potency [3] | Potency [5] | Potency [6]

CCC1CCCCN1CCCNC(=O)c1ccc(CS(=O)(=O)Cc2ccccc2F)o1 (stereo not given)
inactive: Potency [1] | Potency [2] | Potency [3] | Potency [4] | Potency [5] | Potency [6]

COc1ccc(/C=C\c2onc(C)c2S(=O)(=O)N2CCC(C(=O)NCCC(C)C)CC2)cc1
inactive: Potency [1] | Potency [2] | activation [3] 8.7% [at 17.1 µM, percent relative to cAMP agonist control] | Potency [4] | activity change, negative = inhibition [5] -14.8% [at 30.8 µM] | activation [6] 19.1% [at 30.8 µM]

CCOC(=O)c1ccc(-c2ccc(/C=C(\C#N)C(=O)Nc3c(C)cccc3Cl)o2)cc1
inactive: Potency [2] | Potency [3] | Potency [4] | Potency [5] | Potency [6]
active: Potency [1] 75.7 µM

COc1cc(CC(=O)Nc2ccccc2N2CCCCC2)cc(OC)c1OC
inactive: Potency [1] | Potency [2] | Potency [3] | Potency [4] | Potency [5] | Potency [6]

Nc1c(-c2nc(-c3cccs3)no2)nnn1-c1cccc(Cl)c1
inactive: Potency [1] | Potency [2] | Potency [3] | outcome [4] inactive [at 12.7 µM] | Potency [5] | Potency [6]

COc1ccc(N(C)S(=O)(=O)c2cccc3nsnc23)cc1
inactive: Potency [1] | Potency [2] | Potency [3] | Potency [4] | Potency [5] | Potency [6]

COc1cccc(/C=C2\SC(=S)N(C(Cc3ccccc3)C(=O)O)C2=O)c1 (stereo not given)
active: Potency [1] 47.8 µM
inactive: Potency [2] | Potency [3] | Potency [4] | Potency [5] | Potency [6]

CC(C)CC(C(=O)NC1CCCCC1)N(Cc1ccccc1)C(=O)c1snc(C(N)=O)c1N (stereo not given)
inactive: Potency [1] | Potency [2] | activation [3] 1.37% [at 17.1 µM, percent relative to cAMP agonist control] | Potency [4] | activity change, negative = inhibition [5] -17.8% [at 30.8 µM] | activation [6] 19% [at 30.8 µM]

CC(=O)C1=C(O)C(=O)N(c2cccc(Br)c2)C1c1ccc(Br)cc1 (stereo not given)
active: Potency [1] 37.9 µM
inactive: Potency [2] | Potency [3] | Potency [4] | Potency [5] | Potency [6]

CC(Sc1ccc(Cl)cc1)C(=O)NNC(=O)c1csc(N2CCOCC2)n1 (stereo not given)
inactive: Potency [1] | Potency [2] | activation [3] 4.3% [at 17.1 µM, percent relative to cAMP agonist control] | Potency [4] | activity change, negative = inhibition [5] -11.6% [at 30.8 µM] | activation [6] 30.8% [at 30.8 µM]

CCOC(=O)Cn1c(=O)oc2cc(S(=O)(=O)Nc3c(C)cc(C)cc3C)ccc21
inactive: Potency [1] | Potency [2] | activation [3] 4.43% [at 17.1 µM, percent relative to cAMP agonist control] | Potency [4] | activity change, negative = inhibition [5] -16.5% [at 30.8 µM] | activation [6] 25.1% [at 30.8 µM]

CC[C@@]1(c2ccccc2OC)ON(c2ccccc2C(F)(F)F)C1=O
inactive: Potency [1] | Potency [2] | Potency [3] | Potency [4] | Potency [5] | Potency [6]

Cc1cccc(NC(=O)CN2C(=O)S/C(=C\c3ccc(O)c([N+](=O)[O-])c3)C2=O)c1
inactive: Potency [2] | Potency [3] | Potency [4] | Potency [5] | Potency [6]
active: Potency [1] 23.9 µM

COCCOC(=O)C(C#N)c1nc2ccccc2nc1N1CCN(Cc2ccccc2)CC1 (stereo not given)
inactive: Potency [1] | Potency [2] | activation [3] 10.5% [at 17.1 µM, percent relative to cAMP agonist control] | Potency [4] | activity change, negative = inhibition [5] 4.89% [at 30.8 µM] | activation [6] 38.2% [at 30.8 µM]

Cc1onc(-c2c(F)cccc2Cl)c1C(=O)OCC(=O)N(C)c1ccccc1
inactive: Potency [1] | Potency [2] | activation [3] 4.47% [at 17.1 µM, percent relative to cAMP agonist control] | Potency [4] | activity change, negative = inhibition [5] -6.38% [at 30.8 µM] | activation [6] 12.2% [at 30.8 µM]

COc1ccc(N(C)C(=O)c2oc(=O)c3ccccc3c2-c2ccc(C)cc2)c(OC)c1
inactive: Potency [1] | Potency [2] | Potency [3] | Potency [4] | Potency [5] | Potency [6]

Cc1cc(=O)n(C2CCS(=O)(=O)C2)[nH]1 (stereo not given)
inactive: Potency [1] | Potency [2] | Potency [3] | Potency [4] | Potency [5]
active: Potency [6] 4.47 µM

Cc1nc2cc(NC(=O)CCS(=O)(=O)c3ccccc3)ccc2s1
inactive: Potency [1] | Potency [2] | activation [3] -6.47% [at 17.1 µM, percent relative to cAMP agonist control] | Potency [4] | activity change, negative = inhibition [5] -11.5% [at 30.8 µM] | activation [6] 14.1% [at 30.8 µM]

Nc1nc(CSc2nnnn2-c2ccc(Cl)cc2)nc(N2CCOCC2)n1
inactive: Potency [1] | Potency [2] | activation [3] 5.65% [at 17.1 µM, percent relative to cAMP agonist control] | Potency [4] | activity change, negative = inhibition [5] 9.77% [at 30.8 µM] | activation [6] 8.16% [at 30.8 µM]

COC(=O)c1cc2sc(C)cc2n1Cc1cccc(OC)c1
inactive: Potency [1] | Potency [2] | Potency [3] | Potency [4] | Potency [5] | Potency [6]

CC(=O)CCc1oc2ccc(C)cc2c1-c1ccc(C)o1
inactive: Potency [1] | Potency [2] | activation [3] 9.77% [at 17.1 µM, percent relative to cAMP agonist control] | Potency [4] | activity change, negative = inhibition [5] -33.7% [at 30.8 µM] | activation [6] 31.9% [at 30.8 µM]

CCC(=O)Nc1ccc(C(=O)NNC(=O)c2ccc([N+](=O)[O-])cc2)cc1
inactive: Potency [1] | Potency [2] | Potency [3] | Potency [4] | Potency [5] | Potency [6]

Cn1cc(C(C[N+](=O)[O-])c2ccccc2)c2ccccc21 (stereo not given)
inactive: Potency [1] | Potency [2] | activation [3] 0.148% [at 17.1 µM, percent relative to cAMP agonist control] | Potency [4] | activity change, negative = inhibition [5] -4.06% [at 30.8 µM] | activation [6] 13.8% [at 30.8 µM]

CC1CCN(C(=O)CSc2nnc(CN3CCOCC3)n2-c2ccccc2)CC1
inactive: Potency [1] | Potency [2] | Potency [3] | Potency [4] | Potency [5] | Potency [6]

Cc1nc(-c2cccc(NC(=O)Cc3ccccc3)c2)cs1
inactive: Potency [1] | Potency [2] | activation [3] 1.14% [at 17.1 µM, percent relative to cAMP agonist control] | Potency [4] | activity change, negative = inhibition [5] -17.6% [at 30.8 µM] | activation [6] 2.08% [at 30.8 µM]

COc1ccc(CNC(=O)c2cc(=O)c3cc(C)ccc3o2)cc1
inactive: Potency [1] | Potency [2] | Potency [3] | Potency [4] | Potency [5] | Potency [6]

COCCNC(=O)CS(=O)Cc1nc(-c2ccc(Cl)cc2)oc1C (stereo not given)
inactive: Potency [1] | Potency [2] | activation [3] 3.09% [at 17.1 µM, percent relative to cAMP agonist control] | Potency [4] | activity change, negative = inhibition [5] 7.48% [at 30.8 µM] | activation [6] 14.9% [at 30.8 µM]

CCOC(=O)C1CCCN(c2c(NCCN3CCCCC3C)c(=O)c2=O)C1 (stereo not given)
inactive: Potency [1] | Potency [2] | Potency [3] | Potency [4] | Potency [5] | Potency [6]

O=C1C=C(N2CCOCC2)c2ccccc2C1=O
active: Potency [1] 39.8 µM
inactive: Potency [2] | activation [3] -3.17% [at 17.1 µM, percent relative to cAMP agonist control] | Potency [4] | activity change, negative = inhibition [5] -11.6% [at 30.8 µM] | activation [6] 26.3% [at 30.8 µM]
